In PubChem BioAssay AID1903 (Southern Research Specialized Biocontainment Screening …, 2009) one finds inhibition data, which are given here for 98 compounds.

Hit rate of the full screen: of about 310,000 compounds, about 1,200 (0.39%) were called active. Not all results are given here. Potency and affinity values are given separately. A number with no mark means an inactive call. No rule for the calls is given here.

For the assay, the target named is Large T antigen (Simian virus 40) (UniProt P03070). Put plainly: SV40 large T antigen inhibitors, biochemical (AID 1903). To be noted: SV40 large T antigen ATPase/helicase inhibition assay; at 20 µM; stronger effect = higher value.
Chain of Large T antigen (Simian virus 40) (P03070 whole entry, looked up): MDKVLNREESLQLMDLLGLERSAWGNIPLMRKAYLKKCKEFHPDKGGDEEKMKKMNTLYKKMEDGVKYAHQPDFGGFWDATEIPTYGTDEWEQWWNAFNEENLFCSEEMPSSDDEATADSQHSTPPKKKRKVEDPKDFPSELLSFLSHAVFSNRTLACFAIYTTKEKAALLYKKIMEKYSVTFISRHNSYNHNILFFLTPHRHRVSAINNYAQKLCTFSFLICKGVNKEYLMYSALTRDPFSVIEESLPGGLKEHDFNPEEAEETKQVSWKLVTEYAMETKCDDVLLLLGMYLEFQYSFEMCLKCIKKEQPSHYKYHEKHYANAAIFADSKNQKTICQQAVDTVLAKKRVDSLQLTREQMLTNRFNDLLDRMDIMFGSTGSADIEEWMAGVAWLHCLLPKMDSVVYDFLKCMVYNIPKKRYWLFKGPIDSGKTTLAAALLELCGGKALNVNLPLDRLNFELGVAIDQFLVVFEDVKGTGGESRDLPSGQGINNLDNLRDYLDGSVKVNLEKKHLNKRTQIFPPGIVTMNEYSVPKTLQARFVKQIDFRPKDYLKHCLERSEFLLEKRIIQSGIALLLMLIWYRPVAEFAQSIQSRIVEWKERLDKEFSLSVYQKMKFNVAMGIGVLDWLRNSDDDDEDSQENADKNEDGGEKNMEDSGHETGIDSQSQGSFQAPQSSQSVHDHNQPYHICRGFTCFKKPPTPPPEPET
Consider `COCCCNCCOCCOc1ccc(C)cc1[N+](=O)[O-]`, for which the inhibition (in general, the drop in the measured response relative to a control, in per cent) is 0.35%.
As for `Cc1cccc(NC(=S)NNc2cccc(Cl)c2)c1`, the inhibition was 23.5%.
With `CCOc1ccc(C(=O)c2ccc(OCC)c(N)c2)cc1N`, the inhibition was 3.54%.
The same measure for `CCOc1ccc(S(=O)(=O)N(CC)CC)cc1N`: -1.97%.
The same measure for `O=C(CN1CCN(C2CCCCC2)CC1)Nc1ccc(Br)cc1`: 3.84%.
The same measure for `COc1ccc(C(=O)C2CCN(CC(=O)Nc3ccc(C)cc3)CC2)cc1`: -0.7%.
Take `O=C(CN1CCC(C(=O)c2ccc(F)cc2)CC1)Nc1ccc(F)cc1`: the inhibition was 3.44%.
Turning to `CC(=O)c1ccc(NC(=O)CN2CCC(C(=O)c3ccc(F)cc3)CC2)cc1`, the inhibition was 25.6%.
The result for `Cc1ccc(NC(=O)CN2CCC(C(=O)c3ccc(F)cc3)CC2)cc1` reads 11.8%.
The same measure for `CN(C)c1ccc(NC(=O)CN2CCC(NC(=O)C3CCCCC3)CC2)cc1`: 28.2%.
The same measure for `COc1cccc(-c2ccc(NC(=O)C3CCCN(Cc4cnc(C)n4C)C3)cc2)c1` (stereo not drawn): 12.9%.
For `Nc1nc(-c2ccccc2)c(-c2ccc([N+](=O)[O-])cc2)s1`, the inhibition is 2.8%.
As for `Nc1nc(-c2ccccc2)c(-c2ccccc2)s1`, the inhibition was 22%.
The result for `O=C(Nc1cccc(S(=O)(=O)N2CCCC2)c1)c1cccnc1` reads 8.88%; that for `CCn1c(C)nc2cc(C(=O)NNC(=S)NC(=O)c3ccccc3)ccc21`, 22.4%; that for `COc1ccc(C(=O)Nc2ccc(NC(=O)C3CC3)cn2)cc1`, 10.7%.
In the case of `CC(C)N1C(=O)S/C(=C/c2ccc(Sc3nc4ccccc4[nH]3)o2)C1=O`, the inhibition is 7.29%.
Turning to `N#C/C(=C/c1ccc(Sc2nc3ccccc3[nH]2)o1)c1cccc(Br)c1`, the inhibition was -8.47%.
The same measure for `N#C/C(=C\c1ccc(Sc2nc3ccccc3[nH]2)o1)c1ccccc1`: 13%.
The same measure for `C=CCN1C(=O)S/C(=C/c2ccc(Sc3nc4ccccc4[nH]3)o2)C1=O`: 6.66%; for `CCN1C(=O)S/C(=C/c2ccc(Sc3nc4ccccc4[nH]3)o2)C1=O`: 10.6%.
The result for `N#C/C(=C/c1ccc(Sc2nc3ccccc3[nH]2)o1)c1cccc(F)c1` reads 0.21%; that for `O=C(NCc1ccco1)/C(=C/c1ccc(F)cc1)NC(=O)c1ccccc1`, 5.2%; that for `O=C(O)CC1(CC(=O)Nc2ccc3ccccc3n2)CCCCC1`, 10.8%.
In the case of `Cc1cccc(N=C2N=C(N)c3ccccc32)c1`, the inhibition was 0.797%.
Take `COc1ccc(-c2nc3ccccn3c2NC2CCCCC2)cc1SC1CCCCC1`: the inhibition was 9.08%.
On to `COc1ccc(-c2cn(Cc3ccc(C)cc3)nn2)cc1`, for which the inhibition was 5.41%.
The result for `COCCOC(=O)C1=C(C)NC(=O)NC1c1cn(-c2ccccc2)nc1-c1cccs1` (stereo not drawn) reads 8.59%.
Turning to `Cc1cccc(Oc2ccccc2N)c1`, the inhibition is -2.44%.
The same measure for `O=C(Nc1ccc(N2CCN(c3ccc(O)cc3)CC2)cc1)Oc1ccccc1`: 16.3%; for `CC(=O)Nc1ccc(NC(=O)Oc2ccccc2)cc1`: 16.2%.
The same measure for `O=C(CC1C(=O)NCCN1CC(c1ccccc1)c1ccccc1)NC1CC1` (stereo not drawn): 3.88%; for `OCC1(CCCc2ccccc2)CCN(C2CCC2)CC1`: 4.13%.
The result for `O=C(COC(=O)C1=COCCO1)NCc1ccc(F)cc1` reads 17.7%; that for `Cc1ccccc1OCCC(=O)Nc1ccc(F)c(Cl)c1`, 7.2%.
As to `Cc1cc(=O)[nH]c2cc(O)ccc12`, the inhibition is 12.9%.
The result for `CCCCCCCCC1=NCCc2c1[nH]c1ccccc21` reads 7.25%; that for `COc1cccc(C=Nc2ccccc2C(=O)Nc2ccccc2)c1O`, 1.08%.
The result for `Nc1cc(-c2ccc(Cl)cc2)nn1S(=O)(=O)c1ccccc1` reads 0.87%.
As for `CCc1ccc(NC(=O)/C(C#N)=C\c2ccc(OC)c(C(=O)O)c2)cc1`, the inhibition was 1.43%.
The same measure for `COc1ccc(/C=C(/C#N)C(=O)Nc2ccccc2C)cc1C(=O)O`: 9.24%.
The same measure for `N#C/C(=C\c1ccc(O)c(Br)c1)C(=O)NCc1ccccc1`: 12.1%; for `N#C/C(=C/c1ccc(N2CCOCC2)o1)C(=O)Nc1ccccc1`: 8.94%.
In the case of `N#C/C(=C/c1ccc(N2CCCCC2)o1)C(=O)Nc1ccc(Cl)cc1`, the inhibition is 22.3%.
Turning to `COc1ccc(/C=C(\C#N)C(=O)Nc2cccc3ncccc23)cc1OC`, the inhibition was 6.66%.
The result for `COc1cc(/C=C(\C#N)C(=O)Nc2cccc3ncccc23)ccc1O` reads 3.35%; that for `COc1ccc(/C=C(\C#N)C(=O)NCc2ccccc2)cc1O`, 8.17%.
The result for `CCOP(=O)(O)c1ccccc1OCCOCCOc1ccccc1P(=O)(O)OCC` reads -4.92%; that for `COc1ccc(Cl)cc1Nc1nc(-c2sc(NC(=O)c3ccccc3)nc2C)cs1`, 2.67%.
The result for `CCOC(=O)Cn1c(=NC(=O)C(C)C)sc2c(C)cc(C)cc21` reads 14%.
As to `CCCc1nnc(NC(=O)CCC(=O)N2CCCCC2CC)s1` (stereo not drawn), the inhibition was 6.09%.
For the compound `N#C/C(=C\c1ccc(O)c(O)c1)C(=O)NCCCc1ccccc1`, the inhibition was 37.7%.
Regarding `COc1cc(/C=C(\C#N)C(=O)N2CCc3ccccc32)ccc1O`, the inhibition is 57%.
The result for `CN1C(=O)S/C(=C\c2ccccc2OCc2ccc(C(=O)O)cc2)C1=O` reads 10.5%; that for `CC(NC(=O)/C(C#N)=C/c1ccc(C(=O)O)cc1)c1ccccc1` (stereo not drawn), 2.43%; that for `COc1ccc(/C=C(\C#N)C(=O)NC(C)c2ccccc2)cc1O` (stereo not drawn), 4.31%.
On to `O=C(C(=O)N1CCCc2ccccc21)N1CCCc2ccccc21`, for which the inhibition is -4.81%.
The result for `O=C1NC(=S)N/C1=C\c1ccccc1OCc1ccc(C(=O)O)cc1` reads 11.5%.
The result for `COc1cc(/C=C(\C#N)C(=O)NCCc2ccccc2)cc(OC)c1O` reads 23.4%; that for `Cc1nnc(NC(=O)CSc2n[nH]c(-c3ccccc3)n2)s1`, -0.77%; that for `O=C(CC(C(=O)N1CCc2ccccc21)n1ccnc1)NCC1CCCO1` (stereo not drawn), 2.93%.
The result for `COc1ccccc1N(C)S(=O)(=O)c1ccc(C(=O)OCC(=O)NCC(F)(F)F)cc1` reads 21.8%; that for `COc1ccc(OCCCC(=O)OCC(=O)NNC(=O)c2ccc([N+](=O)[O-])cc2)cc1`, 11.8%; that for `COc1ccc2c(=O)c(N3C(=O)c4ccccc4C3=O)c(C)oc2c1`, 0.21%.
Take `COc1ccc(C)cc1NC(=O)Nc1ccc2c(c1)CCC2`: the inhibition is -11.4%.
Take `COC(=O)c1ccc(COc2ccccc2/C=C(\C#N)C(=O)Nc2ccc(C)cc2)cc1`: the inhibition is 3.16%.
On to `N#C/C(=C/c1ccc(C(=O)O)cc1)C(=O)Nc1ccccc1`, for which the inhibition is 2.52%.
Consider `COc1cc(/C=C(/C#N)C(=O)Nc2ccccc2)c(Br)cc1OCc1ccc(C(=O)O)cc1`, for which the inhibition is 12.2%.
The same measure for `N#C/C(=C/c1ccc(O)c([N+](=O)[O-])c1)C(=O)Nc1ccccc1`: 6.93%; for `CCOC(=O)Cc1csc(NC(=O)CCCN2C(=O)c3ccccc3C2=O)n1`: 1.05%; for `Cc1[nH]c2ccccc2c1C(Nc1nccs1)c1ccncc1` (stereo not drawn): 0.2%.
Turning to `CCOc1ccc(NC(=O)CCn2c(=O)[nH]c3ccsc3c2=O)cc1`, the inhibition is 9.67%.
As for `Cc1ccc(S(=O)(=O)N(C)C)cc1NC(=O)CSc1nc2ccccc2c(=O)n1CC1CCCO1` (stereo not drawn), the inhibition was 23.7%.
The result for `O=C(Nc1ncccn1)C1=C(O)c2ccccc2S(=O)(=O)N1Cc1ccccc1` reads 2.54%; that for `Cc1cc(Cl)c(S(=O)(=O)NC2CCCCC2)cc1OCC(=O)Nc1nncs1`, 1.03%; that for `Cc1ccccc1NC(=O)CCNS(=O)(=O)c1ccc2c(c1)CCC(=O)N2`, 5.35%.
On to `Cc1ccc(NC(=O)CCNS(=O)(=O)c2ccc3c(c2)CCC(=O)N3)c(Br)c1`, for which the inhibition is 3.77%.
The same measure for `CC(C)(C)n1nc2c(c1NC(=O)Cc1cccc3ccccc13)CS(=O)(=O)C2`: 2.22%; for `Brc1cccc(Cn2c(-c3cncs3)nc3ccccc32)c1`: 12%; for `CC(=O)c1cccc(NC(=O)COC(=O)COc2ccccc2C)c1`: 2.51%.
For `CC(C)c1cc2cc3ccc(=O)oc3cc2o1`, the inhibition was 4.47%.
Turning to `COc1cc2ccc(=O)oc2cc1O`, the inhibition was 2.12%.
As to `O=C1CCCc2[nH]nc(-c3cccnc3)c21`, the inhibition was 12%.
With `Cc1c(Br)c(=O)oc2c(Br)c(O)ccc12`, the inhibition is 23.7%.
The result for `Cc1c(C)c2cc(Cl)c(O)c(CN(C)C)c2oc1=O` reads 6.8%.
Consider `C/C(=N\N=C\c1ccccc1F)c1nnn(-c2nonc2N)c1C`, for which the inhibition is -1.72%.
The same measure for `O=C(NCc1ccc(Cl)cc1)c1cnn2ccccc12`: 3.57%; for `O=C(O)C1CCCCC1C(=O)Nc1ccc(-c2ccccc2)cc1` (stereo not drawn): -3.79%.
`O=C(Nc1ccccc1)N1CCOCC1`: the inhibition is 12.8%.
On to `O=C(Nc1ccc(Nc2ccccc2)cc1)c1ccccc1`, for which the inhibition is 16.9%.
The result for `CCC(=O)Nc1ccc(Nc2ccccc2)cc1` reads 33.2%.
The result for `CC(=O)Nc1ccc(Nc2ccccc2)cc1` reads 23.7%; that for `O=C(Nc1ccccc1)Nc1ccc(Nc2ccccc2)cc1`, 25.8%; that for `O=C(Nc1ccc(F)cc1)N1CCOCC1`, 0.68%.
The same measure for `O=C(O)C1CCCCC1C(=O)Nc1ccccc1Nc1ccccc1` (stereo not drawn): 20.9%; for `CC(=O)COc1ccc2c(c1C)O/C(=C\c1ccco1)C2=O`: 35.5%.
As to `CCN1C(=O)CC(c2ccc(OC(C)C)cc2)C1=O` (stereo not drawn), the inhibition is -0.45%.
With `CC[C@H](C)[C@H](NC(N)=O)C(=O)Nc1ccc(NC(C)=O)cc1`, the inhibition was 9.4%.
